High-throughput results: PubChem, National Center for Advancing Translational Sciences (NCATS)
This is a sample that favours compounds with a hit; in the whole collection about 10% have one here.
Pf growth 96h – Primary qHTS for delayed death inhibitors of the malarial parasite plastid, 96 hour incubation | AID 504834, 2011 | Potency, µM (series often up to 28.7 µM), inactives show at the top dose activity change, negative = inhibition, most hits filed as inhibitors | hit rate 6.9% among 320,000 | P. falciparum luciferase reporter growth, 96 h; also: % is scaled to controls: 0 for no effect and ±100 for the full control effect
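Plates of compound plus infected erythrocytes (2% hematocrit, 0.05% parasitemia final) incubate 96 hours, 37 C, 5% CO2. Detection reagent added; reduced luminescence from the parasites' luciferase reporter flags inhibition.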
SARS PLpro yeast – qHTS of Yeast-based Assay for SARS-CoV PLP; hit rate 0.19% among 330,000; AID 485353, 2010; Potency, µM (highest dose often 32.9 µM), without a hit: at the top dose activity, positive = growth rescue, hits mostly activators; S. cerevisiae expressing SARS-CoV PLpro, growth rescue; calls by dose curve; also: 0% is about no effect; nearly all actives have a fitted effect of over 55% in size
Pf growth 48h – Primary qHTS for delayed death inhibitors of the malarial parasite plastid, 48 hour incubation; P. falciparum luciferase growth in erythrocytes, 48 h; Potency, µM (series often up to 28.7 µM), for inactives: at the highest dose activity change, negative = inhibition, actives largely listed as inhibitors; hit rate 5.9% among 310,000; also: % is scaled to controls: 0 for no effect and ±100 for the full control effect
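Cell-based growth assay: transgenic P. falciparum expressing firefly luciferase, cultured in red cells within RPMI 1640 containing 0.5% w/v Albumax, 24 mM bicarbonate and gentamycin. A drop in luciferase activity indicates inhibition.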
NS1 inh – qHTS Assay for Inhibitors of Influenza NS1 Protein Function; AID 2326, 2010; Potency, µM (titrated, usually from 46.1 µM), for the others: top-dose activity, positive = more growth; hit rate 0.4% among 270,000; calls by dose curve; also: actives are rising curves; nearly all actives have a fitted effect of over 50% in size
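Compounds were scored for reversing the slow growth caused by influenza A NS1 in S. cerevisiae, measured by optical density at 600 nm. Assay medium contained 2% galactose at pH 6.0; NS1-free yeast of the same strain were the positive control.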
Numbers without * were called inactive; ? = inconclusive; nt = not tested or not shown; [ ] = another dose, or the depositor's remark. Unless noted, calls follow the shape of the dose curve; as a rule, active = well fitted inhibition curve with a large enough effect; inconclusive = small, poorly fitted or top-dose-only effect, or another doubt; inactive = no such curve, though single readings can be large or run the other way. Potency is read from the fitted curve at half-maximal effect.

SMILES	Pf growth 96h	SARS PLpro yeast	Pf growth 48h	NS1 inh
COCCN(C(=O)COC(=O)c1ccccc1Nc1ccccc1)c1c(N)n(Cc2ccccc2)c(=O)[nH]c1=O	9.28µM*	-2.8%	?	nt
COc1cc(CN(C)CC2CCCN(CCc3ccc(F)cc3)C2)c(Cl)cc1O (configuration not stated)	?	0.2%	11.7µM*	18.8%
CCOC(=O)C1=C(CC)Nc2ccccc2N=C1NC(=O)c1ccc(S(=O)(=O)N2CCOCC2)cc1	14.7µM*	0.3%	?	nt
Cc1ccc(-c2nc3ncccn3c2Nc2ccc3c(c2)OCCO3)o1	?	-0.4%	5.2%	-1.8%
OCCN(Cc1ccccc1)Cc1ccccc1O	?	0.5%	4.15µM*	nt
COc1ccc(CCNC(=O)C2CCCN(S(=O)(=O)c3ccccc3)C2)cc1 (configuration not stated)	50.9%	1.2%	?	-4.0%
COc1ccc(OC)c(CN2CCSCC2)c1	-2.3%	4.7%	?	-4.6%
COc1ccccc1CCN1CCCC(CN(C)CC(C)(C)CO)C1 (configuration not stated)	11.7µM*	-2.6%	2.0%	-6.3%
C=CCNC(=S)N/N=C/c1ccc(C)cc1C	?	-0.4%	10.4µM*	nt
Cc1cccc(N(Cc2ccccc2)C(=O)CN2C(=O)NC3(CCCCC3C)C2=O)c1 (configuration not stated)	11.7µM*	0.7%	?	nt
Cc1cc(C)c2c(c1)cc(C)c1nnc(SCC(=O)N3CCCc4ccccc43)n12	5.86µM*	-18.1%	1.4%	3.5%
OC(C#CCN1CCCC1)(c1ccccc1)c1ccccc1	9.53µM*	-1.1%	?	6.9%
COc1cc(NC(=O)CSc2nc3ccccc3cc2C)c(C(=O)O)cc1OC	23.0%	14.5%	-5.3%	12.0%
COc1ccccc1Cc1nc(-c2cccnc2)no1	6.0%	-0.7%	?	-3.9%
COC(=O)C1=C(c2ccc(OCc3ccccc3)cc2)C[C@@H]2CC[C@H]1N2C(=O)NCc1cccc(C(F)(F)F)c1	1.85µM*	5.0%	4.15µM*	nt
CCn1nc(NS(=O)(=O)c2ccc(NC(C)=O)cc2)c2cc3cc(C)ccc3nc21	?	-1.9%	18.6%	20.2%
CCOC(=O)N1CCC(NC(=O)c2ccc(CS(=O)(=O)c3c(Cl)cccc3Cl)o2)CC1	?	2.1%	-8.9%	-8.5%
COc1ccc(OC)c(CN2CCN(C(=O)Cc3ccccc3)CC2)c1	11.7µM*	5.4%	-1.1%	8.6%
CC1CN(S(=O)(=O)c2cccc(C(=O)N(CCc3ccccc3)Cc3ccccc3)c2)CC(C)O1 (configuration not stated)	?	10.3%	2.94µM*	nt
COc1ccc(Cl)cc1S(=O)(=O)N1CCC(C(=O)NC2CCCC2)CC1	9.2%	nt	0.0%	1.5%
COc1ccc(-c2cc(C(F)F)nc(-n3nc(C)cc3C)n2)cc1	?	13.8%	8.28µM*	-49.7%
Fc1cccc(Cl)c1/C=N/Nc1ccccn1	87.0%	0.0%	99.2%	nt
CSC1=C(C#N)C(c2ccccc2Cl)C2=C(N1)c1ccccc1C2=O (configuration not stated)	?	-0.9%	-13.4%	-31.3%
O=C1N(Cc2cccc(Cl)c2)C[C@@H]2C[C@@H](c3cccc4ncccc34)N3CCC[C@@]123	20.6%	-0.6%	1.65µM*	-11.2%
O=[N+]([O-])c1ccc(/C=N\N2CCN(c3ccc(Cl)cc3)CC2)cc1	60.4%	18.2%	57.6%	1.9%
SMILES	Pf growth 96h	SARS PLpro yeast	Pf growth 48h	NS1 inh
CCOC(=O)C1CCCN(CC(=O)NC2=Nc3ccccc3N=C(C)C2c2ccccc2)C1 (configuration not stated)	?	0.6%	10.4µM*	-38.0%
CCOc1ccccc1NC(=O)CSc1nnc(-c2cnccn2)n1C	1.85µM*	-2.2%	-0.6%	-3.6%
Cc1cccc(NC(=S)N2CCN(S(=O)(=O)c3ccc(F)cc3)CC2)c1	?	-6.0%	2.08µM*	-4.6%
COc1ccc(NC(=O)c2cc(S(=O)(=O)NCC3COc4ccccc4O3)ccc2F)cc1 (configuration not stated)	44.0%	10.4%	-16.7%	-2.6%
CC1(C)Cc2cccc(OCC(=O)N3CCN(c4cccc(Cl)c4)CC3)c2O1	?	1.1%	4.65µM*	nt
O=C(c1cc2ccccc2cc1O)N1CCCC1	-6.5%	-2.0%	1.2%	-0.2%
O=C(c1ccco1)N1N=C(c2ccco2)CC1c1ccc(Cl)cc1Cl (configuration not stated)	4.15µM*	-1.6%	8.28µM*	nt
O=C(O)c1nnsc1COCc1ccccc1	nt	nt	nt	-3.1%
CCCc1ccc(-c2cc(C(=O)N/N=C/c3ccc([N+](=O)[O-])o3)c3ccccc3n2)cc1	1.65µM*	6.3%[6.58 µM]	nt	0.4%
CC(=O)NC(Cc1ccc(F)cc1)C(=O)NC1CCN(C(=O)Nc2ccccc2C)CC1 (configuration not stated)	21.7%	13.7%	-22.9%	5.2%
O=C(N/N=C/c1ccc([N+](=O)[O-])o1)c1cc(-c2cccc(Br)c2)nc2ccccc12	0.828µM*	3.9%	?	11.8%
COc1ccccc1NC(=O)N1CCN(C(=O)c2ccco2)CC1	1.3%	-1.6%	-3.3%	7.4%
COc1ccc(C(=O)C(CN2CCOCC2)c2ccccc2)cc1 (configuration not stated)	?	-35.8%	nt	-201.0%
CC1CCCCC1NC(=O)c1cncc(Br)c1 (configuration not stated)	-14.2%	4.8%	nt	-6.2%
CCCOc1ccc(-c2nnn(CC(=O)N3CCC(C)CC3)n2)cc1	-5.0%	-14.9%	nt	-1.5%
O=C(CCNS(=O)(=O)c1ccc(Cl)cc1)N1CCOCC1	?	5.5%	5.2%	27.6%
Clc1ccc(C2=NN(c3ccccc3)C(c3ccco3)C2)cc1 (configuration not stated)	?	-1.0%	-23.7%	-5.5%
CSc1nnc(C)c(=O)[nH]1	14.7µM*	13.1%	-17.7%	11.1%
c1ccc(CNc2nc(NCc3ccccc3)c3ccccc3n2)cc1	0.738µM*	-0.7%	1.17µM*	-5.3%
O=[N+]([O-])c1cccc(/C=N\N2CCN(c3ccc(Cl)cc3)CC2)c1	8.28µM*	-1.8%	-6.2%	7.0%
O=C(N/C(=C/C=C\c1ccccc1)C(=O)N1CCOCC1)c1ccc(Br)cc1	5.8%	0.7%	?	0.1%
COc1cc(NC(=O)C2Cc3ccccc3CN2S(C)(=O)=O)cc(OC)c1 (configuration not stated)	1.85µM*	-0.5%	0.0%	6.6%
CCOCC(=O)N1CCN(c2ccc(F)cc2)CC1	108.0%	6.1%	14.2%	2.0%
CC(C)OC(=O)CSc1nnc(-c2cnccn2)n1Cc1ccco1	nt	nt	-8.6%	-8.7%
CCCCN1CC(=O)N2[C@H](c3ccc(Cl)cc3)[C@@H]3C(=O)N(CC)C(=O)[C@@H]3[C@]2(C)C1=O	26.0%	-0.3%	-2.5%	6.5%
SMILES	Pf growth 96h	SARS PLpro yeast	Pf growth 48h	NS1 inh
O=C(NC(=S)NNC(=O)c1cnccn1)c1ccc(F)cc1	21.5%	?	14.7µM*	nt
COc1ccc(NC(=O)C2CCN(C(=O)[C@@H]3Cc4ccccc4CN3C(=O)OC(C)(C)C)CC2)cc1	?	0.0%	?	-2.4%
Cc1cc(C)nc(SCc2nnc(SCC(=O)N3CCCc4ccccc43)n2C)n1	122.8%	1.3%	?	-5.4%
CCOc1cc(S(=O)(=O)N2CCN(CC)CC2)ccc1Cl	?	6.1%	9.0%	-7.0%
Cc1ccc(C(=O)O)cc1NC(=S)NC(=O)c1ccc(COc2ccccc2)cc1	24.3%	0.1%	0.9%	19.4%
COC(=O)c1cc(NC(=O)CN(c2ccccc2OC)S(=O)(=O)c2ccccc2)ccc1Cl	85.9%	6.5%	10.4µM*	20.0%
